Assay results from the supplement of paper PMC6897291.

Tested on: RIVA
Assay: growth inhibition by drug plus 177Lu-lilotomab satetraxetan (1 - RLU/untreated control) (fraction); higher = stronger inhibition
Settings: 177Lu-lilotomab satetraxetan 0.5 ug/ml
Method: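 RIVA (RI-1) ABC-DLBCL cells were pretreated or not for 18 h with 0.5 ug/ml 177Lu-lilotomab satetraxetan (600 MBq/mg), washed and seeded (3000 cells/well) on 384-well plates pre-printed with the Selleck Cambridge Cancer Compound library. Viability was read by RealTime-Glo luminescence on days 3-6 after seeding. Effect = 1 - RLU/mean RLU of the 48 untreated no-drug control wells per plate; Bliss score = (M-E)/(1-Fa).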

| Compound | growth inhibition by drug plus 177Lu-lilotomab satetraxetan (10 nM, time (day): 3) | growth inhibition by drug plus 177Lu-lilotomab satetraxetan (10 nM, time (day): 4) | growth inhibition by drug plus 177Lu-lilotomab satetraxetan (10 nM, time (day): 5) | growth inhibition by drug plus 177Lu-lilotomab satetraxetan (10 nM, time (day): 6) | growth inhibition by drug plus 177Lu-lilotomab satetraxetan (100 nM, time (day): 3) | growth inhibition by drug plus 177Lu-lilotomab satetraxetan (100 nM, time (day): 4) | growth inhibition by drug plus 177Lu-lilotomab satetraxetan (100 nM, time (day): 5) | growth inhibition by drug plus 177Lu-lilotomab satetraxetan (100 nM, time (day): 6) |
| --- | --- | --- | --- | --- | --- | --- | --- | --- |
| C[C@@H](Oc1cc(-n2cnc3ccc(CN4CCN(C)CC4)cc32)sc1C(N)=O)c1ccccc1C(F)(F)F | 0.759 | 0.799 | 0.824 | 0.853 | 0.943 | 0.964 | 0.974 | 0.981 |
| O=C(Nc1ncc([N+](=O)[O-])s1)c1ccc([N+](=O)[O-])c(Cl)c1 | 0.666 | 0.663 | 0.69 | 0.688 | 0.605 | 0.655 | 0.669 | 0.679 |
| CCc1cncnc1N1CCN(Cc2nc3ccc(C(F)(F)F)cc3[nH]2)CC1 | 0.505 | 0.583 | 0.59 | 0.587 | 0.49 | 0.55 | 0.542 | 0.514 |
| CCOc1cc2ncc(C#N)c(Nc3ccc(OCc4ccccn4)c(Cl)c3)c2cc1NC(=O)/C=C/CN(C)C [Neratinib (HKI-272)] | 0.358 | 0.498 | 0.529 | 0.541 | 0.367 | 0.422 | 0.425 | 0.419 |
| CCOC(=O)[C@@H](C)Oc1cccc2c(=O)n(CC(=O)Nc3ccc4c(c3)OCCO4)ccc12 | 0.384 | 0.517 | 0.542 | 0.536 | 0.305 | 0.424 | 0.427 | 0.414 |
